The supplement of paper PMC6089552
The campaign covered roughly 3,200 compounds. About 300 (9.4%) showed activity. Many of the other results were omitted from the sample, so actives are more common in it than they were. Unmarked numbers belong to inactive results.

System: A673/TR/shEF
Assay: cell viability (LOESS-normalised, relative to median of negative controls) (log2 ratio); higher = more viable cells (less compound effect), active = hit call of the paper (over 3 MAD below the median)
Conditions: treatment time: 72 h
In short: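 A673/TR/shEF Ewing sarcoma cells (1,500 per well, 384-well plates) were grown with or without doxycycline to induce EWS-FLI1 shRNA knockdown, starting 24 h before compounds. Library compounds at two or more concentrations, with DMSO controls, were added for three days. Cell viability was read by CellTiter-Glo luminescence on an Envision reader, then LOESS-corrected per plate, divided by the median of negative controls and log2-transformed. Hits were wells at least three median absolute deviations from the median of all screened wells.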

[1] = 0.25 µM, library screen: screen1, EWS-FLI1 expression: high (no doxycycline)
[2] = 0.25 µM, library screen: screen1, EWS-FLI1 expression: low (doxycycline-induced shRNA knockdown)
[3] = 2.5 µM, library screen: screen1, EWS-FLI1 expression: high (no doxycycline)
[4] = 2.5 µM, library screen: screen1, EWS-FLI1 expression: low (doxycycline-induced shRNA knockdown)
[5] = 0.103 µM, library screen: screen3, EWS-FLI1 expression: high (no doxycycline)
[6] = 0.103 µM, library screen: screen3, EWS-FLI1 expression: low (doxycycline-induced shRNA knockdown)
[7] = 0.308 µM, library screen: screen3, EWS-FLI1 expression: high (no doxycycline)
[8] = 0.308 µM, library screen: screen3, EWS-FLI1 expression: low (doxycycline-induced shRNA knockdown)
[9] = 0.926 µM, library screen: screen3, EWS-FLI1 expression: high (no doxycycline)
[10] = 0.926 µM, library screen: screen3, EWS-FLI1 expression: low (doxycycline-induced shRNA knockdown)
[11] = 2.8 µM, library screen: screen3, EWS-FLI1 expression: high (no doxycycline)
[12] = 2.8 µM, library screen: screen3, EWS-FLI1 expression: low (doxycycline-induced shRNA knockdown)
[13] = 8.3 µM, library screen: screen3, EWS-FLI1 expression: high (no doxycycline)
[14] = 8.3 µM, library screen: screen3, EWS-FLI1 expression: low (doxycycline-induced shRNA knockdown)
[15] = 25 µM, library screen: screen3, EWS-FLI1 expression: high (no doxycycline)
[16] = 25 µM, library screen: screen3, EWS-FLI1 expression: low (doxycycline-induced shRNA knockdown)
[17] = 0.25 µM, library screen: screen2, EWS-FLI1 expression: high (no doxycycline)
[18] = 0.25 µM, library screen: screen2, EWS-FLI1 expression: low (doxycycline-induced shRNA knockdown)
[19] = 2.5 µM, library screen: screen2, EWS-FLI1 expression: high (no doxycycline)
[20] = 2.5 µM, library screen: screen2, EWS-FLI1 expression: low (doxycycline-induced shRNA knockdown)
[21] = 0.025 µM, library screen: screen1, EWS-FLI1 expression: high (no doxycycline)
[22] = 0.025 µM, library screen: screen1, EWS-FLI1 expression: low (doxycycline-induced shRNA knockdown)
[23] = 25 µM, library screen: screen1, EWS-FLI1 expression: high (no doxycycline)
[24] = 25 µM, library screen: screen1, EWS-FLI1 expression: low (doxycycline-induced shRNA knockdown)

## COC(=O)C[C@H]1C(C)(C)C(=O)[C@@H]2C[C@@]3(O)C4=CC(=O)O[C@@H](c5ccoc5)[C@]4(C)CCC3[C@@]1(C)C2=O (stereo partly specified)
[1]
  cell viability (log2): 0.0813
[2]
  cell viability (log2): 0.00839
[3]
  cell viability (log2): 0.172
[4]
  cell viability (log2): 0.118

## COc1ccccc1C1NC(=S)NC(C)=C1C(=O)Nc1ccccc1Cl (stereo unspecified)
[1]
  cell viability (log2): 0.153
[2]
  cell viability (log2): 0.0944
[3]
  cell viability (log2): 0.107
[4]
  cell viability (log2): 0.0425

## Cc1cc(=O)c2c(O)cc(O)c(C)c2o1
[1]
  cell viability (log2): 0.111
[2]
  cell viability (log2): 0.0695
[3]
  cell viability (log2): 0.0905
[4]
  cell viability (log2): 0.0937

## COc1ccc(-c2nc3ccc(C4=NNC(=O)CC4C)cc3[nH]2)cc1 (stereo unspecified)
[5]
  cell viability (log2): -0.0122
[6]
  cell viability (log2): 0.0487
[7]
  cell viability (log2): -0.0245
[8]
  cell viability (log2): -0.0302
[9]
  cell viability (log2): -0.00296
[10]
  cell viability (log2): -0.0241
[11]
  cell viability (log2): 0.0147
[12]
  cell viability (log2): -0.00868
[13]
  cell viability (log2): -0.0247
[14]
  cell viability (log2): 0.0168
[15]
  cell viability (log2): -0.172
[16]
  cell viability (log2): -0.00571

## O=C(C=Cc1ccccc1)c1ccccc1O
[1]
  cell viability (log2): 0.0713
[2]
  cell viability (log2): 0.0789
[3]
  cell viability (log2): 0.0334
[4]
  cell viability (log2): 0.11

## O=C(/C=C/c1ccccc1)c1c(O)cc(O)cc1O
[1]
  cell viability (log2): 0.0431
[2]
  cell viability (log2): 0.0419
[3]
  cell viability (log2): 0.0216
[4]
  cell viability (log2): -0.0857

## O=C(/C=C/c1cccc(S(=O)(=O)Nc2ccccc2)c1)NO
[5]
  cell viability (log2): 0.0161
[6]
  cell viability (log2): 0.0578
[7]
  cell viability (log2): 0.00773
[8]
  cell viability (log2): 0.0247
[9]
  cell viability (log2): -0.074
[10]
  cell viability (log2): -0.000337
[11]
  cell viability (log2): -0.399 (active)
[12]
  cell viability (log2): -0.113 (active)
[13]
  cell viability (log2): -1.47 (active)
[14]
  cell viability (log2): -0.52 (active)
[15]
  cell viability (log2): -4.33 (active)
[16]
  cell viability (log2): -2.11 (active)

## O=S(=O)(c1ccc(Br)c2ccccc12)n1ccnc1
[1]
  cell viability (log2): 0.091
[2]
  cell viability (log2): 0.0921
[3]
  cell viability (log2): 0.103
[4]
  cell viability (log2): 0.117

## Cc1ccc(NC(=O)c2ccc(OC3CSC3)cc2)cc1
[1]
  cell viability (log2): -0.0477
[2]
  cell viability (log2): -0.0107
[3]
  cell viability (log2): 0.0585
[4]
  cell viability (log2): 0.076

## CCOc1cc(C(=O)Nc2ccc([N+](=O)[O-])cc2)cc(OCC)c1OCC
[1]
  cell viability (log2): 0.054
[2]
  cell viability (log2): 0.0461
[3]
  cell viability (log2): 0.0696
[4]
  cell viability (log2): -0.156

## COCc1cc(C)nc(SCC(=O)NC(C)(C)C)c1C#N
[1]
  cell viability (log2): 0.122
[2]
  cell viability (log2): 0.0633
[3]
  cell viability (log2): 0.0645
[4]
  cell viability (log2): -0.0386

## O=C1N(c2ccccc2)c2ccccc2C1(Cc1ccncc1)Cc1ccncc1
[17]
  cell viability (log2): 0.0704
[18]
  cell viability (log2): 0.0498
[19]
  cell viability (log2): -0.0773 (active)
[20]
  cell viability (log2): 0.0762

## NC(=O)NCC(N)C(=O)O (stereo unspecified)
[1]
  cell viability (log2): -0.0311
[2]
  cell viability (log2): 0.00393
[3]
  cell viability (log2): 0.0385
[4]
  cell viability (log2): 0.0656

## O=C(O)/C=C(/CC(=O)O)C(=O)O
[1]
  cell viability (log2): 0.0822
[2]
  cell viability (log2): 0.00778
[3]
  cell viability (log2): 0.03
[4]
  cell viability (log2): 0.0214

## O=C1C=C(O)c2ccccc2C1=O
[1]
  cell viability (log2): 0.0525
[2]
  cell viability (log2): -0.00535
[3]
  cell viability (log2): 0.0828
[4]
  cell viability (log2): 0.181

## CCCCCCCCCCCCCCCC(=O)O[C@H](CC(=O)[O-])C[N+](C)(C)C
[21]
  cell viability (log2): 0.0342
[22]
  cell viability (log2): 0.0241
[1]
  cell viability (log2): 0.194
[2]
  cell viability (log2): 0.0339
[3]
  cell viability (log2): 0.0599
[4]
  cell viability (log2): -0.023
[23]
  cell viability (log2): -0.454 (active)
[24]
  cell viability (log2): -0.672 (active)

## CCCCCCCCCCCCCCCCCC(=O)OC(CC(=O)O)C[N+](C)(C)C (stereo unspecified)
[1]
  cell viability (log2): 0.12
[2]
  cell viability (log2): -0.0279
[17]
  cell viability (log2): 0.206
[18]
  cell viability (log2): 0.0207
[3]
  cell viability (log2): 0.187
[4]
  cell viability (log2): 0.0146
[19]
  cell viability (log2): 0.154
[20]
  cell viability (log2): 0.133

## CCCCCCCCCCCCCCCC(=O)OC(CC(=O)[O-])C[N+](C)(C)C (stereo unspecified)
[17]
  cell viability (log2): 0.153
[18]
  cell viability (log2): 0.133
[19]
  cell viability (log2): 0.18
[20]
  cell viability (log2): 0.0929

## NC(=Nc1nc2ccccc2o1)NC(=O)c1sc2ccccc2c1Cl
[1]
  cell viability (log2): 0.078
[2]
  cell viability (log2): 0.000721
[3]
  cell viability (log2): 0.0829
[4]
  cell viability (log2): -0.0453

## O=C1c2ccccc2-c2n[nH]c3cccc1c23
[21]
  cell viability (log2): 0.132
[22]
  cell viability (log2): 0.0656
[1]
  cell viability (log2): 0.181
[2]
  cell viability (log2): -0.0312
[3]
  cell viability (log2): -0.0168
[4]
  cell viability (log2): 0.228
[23]
  cell viability (log2): -0.11 (active)
[24]
  cell viability (log2): 0.104

## COC1=C(OC)C(=O)c2ccccc2C1=O
[17]
  cell viability (log2): 0.153
[18]
  cell viability (log2): 0.0608
[19]
  cell viability (log2): 0.12
[20]
  cell viability (log2): 0.0758

## CCC(C)CCCCC(=O)NC(CCNCS(=O)(=O)O)C(=O)NC(C(=O)NC(CCNCS(=O)(=O)O)C(=O)NC1CCNC(=O)C(C(C)O)NC(=O)C(CCNCS(=O)(=O)O)NC(=O)C(CCNCS(=O)(=O)O)NC(=O)C(CC(C)C)NC(=O)C(CC(C)C)NC(=O)C(CCNCS(=O)(=O)O)NC1=O)C(C)O (stereo unspecified)
[1]
  cell viability (log2): 0.117
[2]
  cell viability (log2): 0.0486
[3]
  cell viability (log2): 0.103
[4]
  cell viability (log2): -0.0146
